Test results as given in PubChem BioAssay AID686978 (National Center for Advancing Translational Sciences (NCATS), 2013).
“And” between values parts separate entries of the source, which are not always exact repeats. Equal entries are not always repeated. In all, about 420,000 compounds went through this assay and about 64,000 (15%) were called active. About 27% were inconclusive and are not listed. The call rests on the fitted dose curve; in most records, active means well fitted inhibition curve with a large enough effect; inconclusive means small, poorly fitted or top-dose-only effect; inactive means flat fitted curve, though single readings scatter. Only a sample is shown. Entries that show only a call come without a potency.

Assay: qHTS for Inhibitors of human tyrosyl-DNA phosphodiesterase 1 (TDP1): qHTS in cells in absence of CPT; further: nearly all actives have a fitted effect of over 55% in size
Conditions: DT40 Tdp1-/- hTDP1 cells, no CPT, ATP luminescence, 48 h; activity change, negative = growth inhibition: at 46.2 µM (top of the series)
How it was run: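 Stably hTDP1-transfected Tdp1-null chicken DT40 cells were treated with library compounds minus camptothecin and grown for at least 48 hr at 37 °C, after which cellular ATP was quantified by luminescence.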
Potency means the concentration at half of the fitted maximal effect.

SMILES	Potency
O=C1CC(c2ccccc2)=NN1c1ccc([N+](=O)[O-])cc1	16.4 µM (active)
Cc1cc(=O)oc2c1c(C)nn2-c1ccc(Cl)cc1	inactive
CCc1nn(CC(=O)Nc2cc(C)cc(C)c2)c(=O)c2cc3sccc3n12	5.17 µM (active)
CC(C)(C)c1ccc(NC(=O)COC(=O)CCc2nc3ccccc3c(=O)[nH]2)cc1	inactive
O=[N+]([O-])c1ccc(N2CCN(S(=O)(=O)c3ccccc3)CC2)cc1N1CCc2ccccc2C1	inactive
CC(=O)N/C(=C/c1ccc(OC(F)F)cc1)C(=O)O	inactive
O=C(Nc1ccccn1)C1CCN(S(=O)(=O)c2ccc3c(c2)OCCO3)CC1	inactive
NC1=NC(=O)C2(COC(c3ccccc3Cl)OC2)S1 (stereo not given)	inactive
COc1ccc(OC)c(NC(=O)c2cccc(S(=O)(=O)N3CCN(C(C)=O)CC3)c2)c1	inactive
COc1ccccc1-n1nnnc1S(=O)(=O)Cc1ccc(Cl)cc1	6.51 µM (active)
CCOC(=O)CCP(=O)(O)C(O)(c1ccccc1)c1ccccc1	inactive
COc1cc(Br)cc(/C=N/c2ncn[nH]2)c1O	inactive
CCc1cc(=O)oc2c(C)c(OCC(=O)N3CC[C@@]4(O)CCCC[C@H]4C3)ccc12	inactive
COc1ccc(C2CC(c3ccc(C)cc3)Nc3nc(N)nn32)cc1 (stereo not given)	inactive
CCOC(=O)c1c(S(=O)(=O)N2CCCC(C(=O)NCc3cccc(C)c3)C2)c(C)n(C)c1C (stereo not given)	inactive
O=C(Cc1ccc(NC(=O)C2CCCN(C(=O)C3CCCCC3)C2)cc1)Nc1cccc(C(=O)N2CCCCC2)c1 (stereo not given)	inactive
CCCC(C)C(=O)Nc1ccc(NC(C)=O)cc1 (stereo not given)	inactive
CCC(Oc1ccccc1C)C(=O)Nc1ccc(S(=O)(=O)Nc2cc(C)on2)cc1 (stereo not given)	inactive
COc1ccc(-c2csc(NC(=O)CCCc3cccs3)n2)cc1	inactive
O=C(O)c1ccc(N/N=C/c2ccc3ncccc3c2)cc1	inactive
CC(CCc1ccc(O)cc1)NCc1ccc(Cl)cc1Cl (stereo not given)	18.4 µM (active)
Cc1cc(C(=O)O)c(S(C)(=O)=O)s1	inactive
CCC(=O)c1ccc(OCC(=O)OCC(=O)N2CCc3ccccc3C2)cc1	inactive
CCCS(=O)(=O)N1CCC(C(=O)NCCCN(C)Cc2ccccc2)CC1	inactive
COCCCn1c(CCC(=O)O)ccc1-c1ccc(F)cc1	inactive
CCCNC(=O)C(=O)Nc1cc2c3c(c1)CCC(=O)N3CCC2	inactive
CN1C(=O)c2ccc(NC(=O)c3c(F)c(F)c(F)c(F)c3F)cc2C1=O	inactive

SMILES	Potency
CCOc1ncccc1C(=O)N(C)CC(=O)Nc1ccc(F)cc1	inactive
COc1ccc(Br)cc1S(=O)(=O)N1CCN=C1C	inactive
CC(=O)Nc1ccccc1Sc1ccc2c3c(cccc13)C(=O)N(c1ccc(C)cc1)C2=O	16.4 µM (active)
COc1cccc(OCCn2c(-c3ccc(Br)cc3)nc3ccccc3c2=O)c1	inactive
CC1CC(C)CN(S(=O)(=O)c2ccc(C(=O)NN3CCOCC3)cc2)C1 (stereo not given)	inactive
Cc1c(N=Nc2ccc(N(C)C)cc2)c(=O)n(-c2ccccc2)n1C	inactive
CCOc1ccccc1NC(=O)CN1CCN(S(=O)(=O)c2ccc(Br)cc2)CC1	inactive
C=CCCC(=O)N1C[C@H]2CON(C)[C@H]2C[C@H]1c1cccc(Nc2ccccc2)c1	inactive
CCOC(=O)N1CCN(C(=O)c2ccc(S(=O)(=O)c3ccc(C)cc3)c(NC(C)=O)c2)CC1	inactive
COc1cccc(NC(=O)C/C(C)=N/NC(=O)C2CCCCC2)c1	inactive
COCc1cc(=O)n2[nH]c(C)c(-c3ccccc3)c2n1	inactive
Cc1cc(C)cc(Oc2nc3c(C)cccn3c(=O)c2/C=C(\C#N)C(=O)NC2CCS(=O)(=O)C2)c1 (stereo not given)	13 µM (active)
COc1ccccc1/C=C/C=N/NC(=O)CN1CCN(Cc2ccccc2)CC1	inactive
COc1ccc(/C=C2\SC(=S)N(CC(=O)NNC(=O)c3ccncc3)C2=O)cc1	inactive
CCCN(C/C=C\I)[C@@H]1CCc2cccc(O)c2C1	21.1 µM (active)
CCNC(=O)CN(c1ccc(C)cc1)S(=O)(=O)c1ccc(SC)cc1	inactive
COc1ccc(/C=C2\SC(=S)N(CCC(=O)Nc3ccccn3)C2=O)cc1OC	inactive
COc1ccccc1C1=CC(=O)CCC1	inactive
COc1ccc(C(=O)N2CCC(C(=O)Nc3ccc(C)cc3)CC2)cc1	10.3 µM (active)
COc1cc(C(=O)OCc2ccc([N+](=O)[O-])cc2)cc(OC)c1OC	inactive
O=C(Nc1ncccc1O)c1ccc(C(=O)c2ccccc2)cc1	23.1 µM (active)
CCN(CC)CCN(C(=O)c1cccc([N+](=O)[O-])c1)c1nc2ccc(OC)cc2s1	inactive
COC(OC)c1ccnc(SCc2ccccc2Cl)n1	inactive
N/C(=N\OC(=O)c1ccc2c(c1)OCO2)c1ccc(Br)cc1	inactive
Cc1ccc(S(=O)(=O)N[C@@H](Cc2ccccc2)C(=O)N2CCC(C(=O)N[C@H](C(=O)O)C(C)O)CC2)cc1 (stereo not given in full)	inactive
COc1cccc(NC(=O)NCc2ccc(F)cc2)c1	inactive
Cc1ccc(C)c(N2CCN(S(=O)(=O)c3c(C)[nH]c(C)c3C(=O)N3CCCC3)CC2)c1	23.1 µM (active)

SMILES	Potency
Cn1c2ccccc2c2c(C(=O)N3CCN(c4ccc(F)cc4)CC3)cn(C3CCCC3)c(=O)c21	23.1 µM (active)
NS(=O)(=O)c1ccc(CCNC(=O)CN2C(=O)c3ccccc3S2(=O)=O)cc1	inactive
O=C1/C(=C/c2cccs2)CCc2ccccc21	inactive
O=C(/C=C/c1ccc(Cl)cc1Cl)c1cccnc1	14.6 µM (active)
CCOC(=O)CSc1nnc(CNC(=O)c2cccs2)n1-c1ccccc1	inactive
CC(Oc1ccccc1F)C(=O)NN (stereo not given)	inactive
O=C(OCC(=O)N1CCCCCC1)c1cnc(Cl)c(Cl)c1	inactive
COCCCNC(=O)C1CC(=O)N(CCc2ccccc2)C1 (stereo not given)	inactive
Cc1ccccc1C(=O)NCCN=C1NS(=O)(=O)c2ccccc21	inactive
CC1Cc2cc(S(=O)(=O)CCC(=O)NCc3ccc(Cl)cc3)ccc2N1C(=O)C1CC1 (stereo not given)	4.61 µM (active)
COc1ccc(C(=O)NCCc2ccc(S(N)(=O)=O)cc2)cc1OC	inactive
COc1ccc(-n2ncc3c(SCC(=O)NNC(C)=O)ncnc32)cc1	inactive
Cc1ccc2cccc(O)c2[n+]1[O-]	inactive
CCCS(=O)(=O)N1CCC(C(=O)NCCc2ccc(OC)c(OC)c2)CC1	inactive
CC(CN1CCCCC1)c1ccccc1 (stereo not given)	inactive
COc1ccc(N(C)C(=O)CCS(=O)(=O)c2cccc3nsnc23)cc1	inactive
CC(=O)Nc1ccc(Oc2ccc3c(c2)C(=O)NC3=O)cc1	inactive
Cc1nn(CC(=O)Nc2ccc(F)cc2)c(=O)c2ccccc12	inactive
CS(=O)(=O)N(CC(=O)N1CCOCC1)c1ccc2c3c(cccc13)CC2	inactive
CCN(c1ccccc1)S(=O)(=O)c1cc2c(cc1C)n(C)c(=O)c(=O)n2C	inactive
COc1ccc(C(O)(C2CCCCC2)C(CN2CCCC2)c2ccccc2)cc1 (stereo not given)	18.4 µM (active)
Cc1ccc(/C([O-])=C(/C(=S)NCc2ccco2)[n+]2ccccc2)cc1[N+](=O)[O-]	inactive
O=C(COc1ccccc1)Nc1nonc1NC(=O)COc1ccccc1	inactive
COc1ccc(-n2c(-c3ccc(OC)c(OC)c3)n[nH]c2=S)cc1	inactive
O=C(NCc1cccnc1)Nc1cccc(NC(=O)NCc2cccnc2)c1F	inactive
O=C(NCCc1ccccc1)C1CC1	inactive
Nc1nonc1-n1nnc(C(=O)N/N=C\c2ccncc2)c1CN1CCCCC1	inactive

SMILES	Potency
c1cnc(N2CCN(c3ccc4ccccc4n3)CC2)nc1	18.4 µM (active)
COc1cc(OC)cc(C(=O)NC(=S)N2CCN(c3ccc(C(F)(F)F)cc3[N+](=O)[O-])CC2)c1	16.4 µM (active)
COc1cccc(NC(=O)C2CCN(c3cc(C)nc4c(-c5ccc(Cl)cc5)c(C)nn34)CC2)c1	inactive
COc1ccc(CCNC(=O)CCNS(=O)(=O)c2cc(Br)cnc2N)cc1OC	inactive
Cc1ccc2c(c1)C(O)(CC(=O)c1cccnc1)C(=O)N2 (stereo not given)	inactive
Cc1ccc(-c2nn(-c3ccccc3)cc2C(=O)NC2CCC(O)CC2)cc1 (stereo not given)	inactive
COc1cc(NS(=O)(=O)c2ccccc2)ccc1-n1nc(C)cc1C	inactive
Cc1ccccc1-c1n[nH]c(=S)n1C	inactive
COc1ccc(C(=O)n2nc(-c3ccc(C)cc3)nc2N)cc1OC	10.3 µM (active)
CC(=O)c1ccc(S(=O)(=O)N2CCC(Oc3ccc(-n4cnnn4)cc3)CC2)cc1	inactive
O=C(O)c1ccc(Cn2c(=S)[nH]c3cc(Cl)ccc3c2=O)cc1	inactive
CC(=O)NC(CC(=O)Nc1nc(-c2ccccc2)c(C(C)=O)s1)c1ccccc1 (stereo not given)	inactive
O=C(CCc1ccc(S(=O)(=O)N2CCOCC2)cc1)OCC(=O)c1ccc(Br)cc1	inactive
O=C(N/N=C/c1c[nH]c2ccccc12)c1ccccc1O	inactive
CCOc1ncccc1C(=O)Nc1ccc(S(=O)(=O)Nc2nc(C)cc(C)n2)cc1	inactive
Cn1c(=O)c2c(SCC(=O)N3CCc4ccccc43)nc(-c3ccc(Cl)cc3)nc2n(C)c1=O	inactive
Clc1ccc(-c2nnc(SCc3nc4ccccc4s3)o2)cc1	inactive
O=C(O)c1ccccc1CSc1nc2ccccc2s1	inactive
CCSCc1nc(N)nc(NCCc2ccccc2)n1	inactive
CC(C)C[C@H](NC(=O)N1CC(=O)Nc2ccccc21)C(=O)N[C@H](Cc1ccccc1)C(=O)O	inactive
COc1ccc(OC)c(-n2c(=S)[nH]c3cc(C(=O)N4CCCCC4)ccc3c2=O)c1	inactive
COC(=O)Nc1nc2ccc(Sc3ccccc3)cc2[nH]1	517 nM (active) and 286 nM (active)
COc1ccc(NC(=O)CCCOc2ccc(C(C)=O)cc2)cc1S(=O)(=O)N1CCCCC1	25.9 µM (active)
CCOc1ccc(-c2ccc(SCC(=O)N3CCOCC3)nn2)cc1	inactive
